Results filed as inconclusive are left out. Values without a mark were called inactive. Calls of active or inactive are those of the source. The call rests on the fitted dose curve; in most records, active means well fitted activation curve with a large enough effect in the signal ratio in the repeat runs (not every such curve was filed as active); inconclusive means weak or mixed curves; inactive means flat fitted curve, though single readings scatter; the % refers to the signal ratio.
Assay: qHTS assay to identify small molecule agonists of H2AX (AID 1224845)
Conditions: CHO-K1 phospho-H2AX Ser139 HTRF, 3 h; series mostly up to 154 µM; activation (H2AX phosphorylation): at the top concentration
Excerpt: National Center for Advancing Translational Sciences [NCATS]
NIH Chemical Genomics Center [NCGC]
U.S. Environmental Protection Agency [EPA]
National Institutes of Environmental Health Sciences [NIEHS]
National Toxicology Program [NTP]
U.S. Food and Drug Administration [FDA]
HTRF phospho-H2AX (Ser139) assay (Cisbio Bioassays, US) enables the quantitative detection of the histone variant H2AX when phosphorylated on serine 139. When double-stranded DNA breaks, either by ionizing radiation or endogenous physiological processes, H2AX becomes phosphorylated at Ser139. This phospho-Ser139 serves as a sensitive biomarker for the detection of such breaks, localizing the site of DNA repair. So, HTRF phospho-H2AX Ser139 is a pertinent assay to study genome stability, the cell cycle, DNA repair, and it serves as a biomarker for cancer, and to understand aging. Wild type CHO-K1 cells were used to identify the inducers of Phospho-H2AX Ser 139 from the Tox21 10K compound collections.
Tox21 Assay Protocol Summary:
The CHO-K1 cells suspended in culture medium containing 10% FBS were dispensed at 1000 cells/ 3 ul/well in 1536-well white wall/solid bottom plates (Greiner Bio-One North America, NC) using a Multidrop Combi (Thermo Fisher Scientific Inc., Waltham, MA). After the assay plates were incubated at 37C overnight, 23 nl of compounds at 15 concentrations (from 5-48 columns) or positive control (from 1 to 4 columns) were transferred to the assay plates using a Pintool station (Wako, San Diego, CA) into each well resulting in a final DMSO concentration of 0.76%. After 3hr incubation at 37C, 1 uL/well Supplemented Lysis buffer (diluted 100 fold blocking reagent in lysis buffer) (HTRF Phospho-H2A.X (S139) Assay kit from Cisbio US Inc., Bedford, MA) was added using a Flying Reagent Dispenser (FRD) (Aurora Discovery, CA). After 10sec spin at 1000 rpm in a plate centrifuge, the assay plates were incubated at room temperature for 30 min. Then followed by the addition of 1 uL/well detection buffer (containing a mixture of two antibodies, one labeled with cryptate, Anti pH2AX (S139)-K and another labeled with d2, Anti H2AX-d2) using FRD. After incubation at room temperature for 24 hr, the time resolved fluorescence at excitation 320 nm and emissions at 665 nm and 620 nm was measured using an Envision plate reader (PerkinElmer, Waltham, MA).
On the % scale 0 is the no-effect control and ±100 the full control effect; potency means the concentration at half of the fitted maximal effect.

Structure (SMILES)	activation (H2AX phosphorylation)	Potency
C/C=C/C=C/CO	0.359%	
CC(CC=O)c1ccccc1 (stereo not given)	-1.34%	
Brc1c2ccccc2cc2ccccc12	-2.07%	
O=C(OCCc1ccccc1)c1ccccc1	4.93%	
OCc1cc(C(O)CNCCCCCCOCCCCc2ccccc2)ccc1O (stereo not given)	4.68% [at 70.9 µM]	
O=C1CCC(=O)O1	0.283%	
Cc1[nH]c(C)c(Cl)c(=O)c1Cl	1.85% [at 31.6 µM]	
C/C(=C(\CCOP(=O)(O)O)SC(=O)c1ccccc1)N(C=O)Cc1cnc(C)nc1N	-0.259% [at 14 µM]	
Cc1oc2c(NC(=O)c3c(Cl)cccc3Cl)cccc2c1C(C)(C)O	0.484%	
CCCn1cnc2c1c(=O)n(CCCCC(C)=O)c(=O)n2C	0.0488% [at 70.9 µM]	
CCCCC(CC)COC(=O)COc1ccc(Cl)cc1Cl (stereo not given)	-0.0552%	
CCC(C)O (stereo not given)	0.689%	
CC(=O)[O][Al][O]C(C)=O	-0.627%	
Nc1c(CC(=O)O)cccc1C(=O)c1ccc(Br)cc1	-3.6% [at 70.9 µM]	
CC(=O)c1ccc2c(c1)N(CCCN(C)C)c1ccccc1S2	1.67% [at 70.9 µM]	
Nc1ccccc1S(=O)(=O)c1ccccc1	4.11%	
NCCCN1CCOCC1	-1.38%	
C[C@@H](c1ncncc1F)C(O)(Cn1cncn1)c1ccc(F)cc1F (stereo not given in full)	-7.54% [at 70.9 µM]	
CCOC(=O)COC(=O)c1cc(Oc2ccc(C(F)(F)F)cc2Cl)ccc1[N+](=O)[O-]	-3.84%	
COc1cc(C(=O)OCCCN2CCCN(CCCOC(=O)c3cc(OC)c(OC)c(OC)c3)CC2)cc(OC)c1OC	0.184% [at 70.9 µM]	

Structure (SMILES)	activation (H2AX phosphorylation)	Potency
C=C1C(=C/C=C2\CCC[C@]3(C)[C@@H]([C@H](C)/C=C/[C@@H](O)C4CC4)CC[C@@H]23)C[C@@H](O)C[C@@H]1O	1.06% [at 70.9 µM]	
CCCCOC(=O)CCCCCCCC(=O)OCCCC	-2.5%	
Nc1ccc(S(=O)(=O)Nc2ccccc2)cc1	0.23% [at 70.9 µM]	
CN(C)c1ccc(CCO)cc1	3.55%	
CCCCc1nc2cccnc2n1Cc1ccc(-c2ccccc2-c2nnn[nH]2)cc1	-1.82%	
O=C(O)c1ccccc1Cl	0.99%	
CN(Cc1ccc(C(C)(C)C)cc1)Cc1cccc2ccccc12	-4.07% [at 70.9 µM]	
COc1cc2nc(N(C)CCCNC(=O)C3CCCO3)nc(N)c2cc1OC (stereo not given)	-0.801% [at 70.9 µM]	
CCCCCCCCCCCCCCCCCCOS(=O)(=O)O	0.914%	
O=C(NCC1CN(c2ccc(N3CCOCC3=O)cc2)C(=O)O1)c1ccc(Cl)s1 (stereo not given)	-3.33% [at 70.9 µM]	
CCC(=O)O[C@]1(C(=O)CCl)[C@@H](C)C[C@H]2[C@@H]3CCC4=CC(=O)C=C[C@]4(C)[C@@]3(F)[C@@H](O)C[C@@]21C	-2.03% [at 70.9 µM]	
C[C@@H]1C[C@H]2O[C@@]3(O[C@@H]2C(C)(C)O)[C@H](O)[C@@]2(C)[C@@H]4CC[C@H]5C(C)(C)[C@@H](O[C@@H]6OC[C@@H](O)[C@H](O)[C@H]6O)CC[C@@]56C[C@@]46CC[C@]2(C)[C@@H]13	-1.31% [at 70.9 µM]	
CCC(C)c1cc(C(C)(C)C)c(O)c(C(C)(C)C)c1 (stereo not given)	-2.91%	
C=CC(=O)OCCOCCOC(=O)C=C		56.9 µM (active)
CCN(CC)CCNc1ccc(CNC=O)c2sc3ccc(OC)cc3c(=O)c12	10.5%	
COC(C)OC	0.389%	
CN1CCN(C(c2ccccc2)c2ccccc2)CC1	-2.87% [at 70.9 µM]	
CCOC(=O)C(O)c1ccccc1 (stereo not given)	0.967% [at 70.9 µM]	
CC1=CC=C(C(C)C)CC1	-1.57%	
CCCC(=O)Nc1ccc(O)c(C(C)=O)c1	-0.479% [at 70.9 µM]	
